ChEMBL document CHEMBL2218924, “A broad activity screen in support of a chemogenomic map for kinase signalling research and drug discovery” (Biochem J, 2013)

Tests used:
[1] = biological target: Ribosomal protein S6 kinase alpha-1 (Homo sapiens) (UniProt Q15418); conditions: at 1 µM
[2] = biological target: Ribosomal protein S6 kinase alpha-1 (Homo sapiens) (UniProt Q15418); conditions: at 10 µM
[3] = biological target: Ribosomal protein S6 kinase alpha-3 (Homo sapiens) (UniProt P51812); conditions: at 1 µM
Ribosomal protein S6 kinase alpha-3 (Homo sapiens), sequence (P51812 whole entry): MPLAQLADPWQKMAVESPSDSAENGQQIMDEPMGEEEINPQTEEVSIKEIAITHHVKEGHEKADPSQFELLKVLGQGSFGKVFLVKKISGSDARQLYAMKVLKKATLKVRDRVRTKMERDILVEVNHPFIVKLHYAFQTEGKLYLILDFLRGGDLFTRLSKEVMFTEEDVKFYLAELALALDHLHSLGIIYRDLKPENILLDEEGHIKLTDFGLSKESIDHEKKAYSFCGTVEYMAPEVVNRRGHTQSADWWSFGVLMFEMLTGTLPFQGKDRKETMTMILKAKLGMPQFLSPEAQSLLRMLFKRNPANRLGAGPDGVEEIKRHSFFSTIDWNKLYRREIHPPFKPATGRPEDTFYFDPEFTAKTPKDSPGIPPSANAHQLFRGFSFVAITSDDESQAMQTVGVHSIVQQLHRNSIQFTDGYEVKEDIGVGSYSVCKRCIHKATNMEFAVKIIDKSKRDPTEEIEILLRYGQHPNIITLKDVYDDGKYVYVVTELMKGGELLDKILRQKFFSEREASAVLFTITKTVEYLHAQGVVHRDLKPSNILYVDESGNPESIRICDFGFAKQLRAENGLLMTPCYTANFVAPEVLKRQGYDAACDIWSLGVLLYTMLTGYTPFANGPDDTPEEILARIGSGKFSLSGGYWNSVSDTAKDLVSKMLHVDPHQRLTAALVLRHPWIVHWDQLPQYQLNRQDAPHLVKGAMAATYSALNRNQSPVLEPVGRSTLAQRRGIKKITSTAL

[4] = biological target: Ribosomal protein S6 kinase alpha-3 (Homo sapiens) (UniProt P51812); conditions: at 10 µM
[5] = biological target: Ribosomal protein S6 kinase alpha-2 (Homo sapiens) (UniProt Q15349); conditions: at 1 µM
Ribosomal protein S6 kinase alpha-2 (Homo sapiens), sequence (Q15349 whole entry): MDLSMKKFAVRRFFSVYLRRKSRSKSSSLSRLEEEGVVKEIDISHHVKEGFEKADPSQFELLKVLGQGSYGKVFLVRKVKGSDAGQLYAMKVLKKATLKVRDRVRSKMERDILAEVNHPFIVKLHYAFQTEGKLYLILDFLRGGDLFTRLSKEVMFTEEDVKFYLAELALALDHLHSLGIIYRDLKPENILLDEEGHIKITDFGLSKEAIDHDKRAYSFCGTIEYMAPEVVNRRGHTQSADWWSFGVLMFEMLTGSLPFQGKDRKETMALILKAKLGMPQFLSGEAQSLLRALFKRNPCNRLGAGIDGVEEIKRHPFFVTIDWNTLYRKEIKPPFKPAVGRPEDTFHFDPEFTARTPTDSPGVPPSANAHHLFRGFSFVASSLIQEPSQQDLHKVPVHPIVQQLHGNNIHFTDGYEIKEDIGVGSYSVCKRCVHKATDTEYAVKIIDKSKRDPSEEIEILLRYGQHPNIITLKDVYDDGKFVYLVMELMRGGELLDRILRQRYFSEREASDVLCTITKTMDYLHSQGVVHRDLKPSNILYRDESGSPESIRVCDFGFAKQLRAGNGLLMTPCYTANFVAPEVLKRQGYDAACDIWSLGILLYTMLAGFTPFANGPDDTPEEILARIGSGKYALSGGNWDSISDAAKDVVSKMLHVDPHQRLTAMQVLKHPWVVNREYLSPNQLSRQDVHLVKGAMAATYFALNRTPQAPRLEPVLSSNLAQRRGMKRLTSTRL

[6] = biological target: Ribosomal protein S6 kinase alpha-2 (Homo sapiens) (UniProt Q15349); conditions: at 10 µM
[7] = biological target: Ribosomal protein S6 kinase alpha-6 (Homo sapiens) (UniProt Q9UK32); conditions: at 1 µM
Ribosomal protein S6 kinase alpha-6 (Homo sapiens), sequence (Q9UK32 whole entry): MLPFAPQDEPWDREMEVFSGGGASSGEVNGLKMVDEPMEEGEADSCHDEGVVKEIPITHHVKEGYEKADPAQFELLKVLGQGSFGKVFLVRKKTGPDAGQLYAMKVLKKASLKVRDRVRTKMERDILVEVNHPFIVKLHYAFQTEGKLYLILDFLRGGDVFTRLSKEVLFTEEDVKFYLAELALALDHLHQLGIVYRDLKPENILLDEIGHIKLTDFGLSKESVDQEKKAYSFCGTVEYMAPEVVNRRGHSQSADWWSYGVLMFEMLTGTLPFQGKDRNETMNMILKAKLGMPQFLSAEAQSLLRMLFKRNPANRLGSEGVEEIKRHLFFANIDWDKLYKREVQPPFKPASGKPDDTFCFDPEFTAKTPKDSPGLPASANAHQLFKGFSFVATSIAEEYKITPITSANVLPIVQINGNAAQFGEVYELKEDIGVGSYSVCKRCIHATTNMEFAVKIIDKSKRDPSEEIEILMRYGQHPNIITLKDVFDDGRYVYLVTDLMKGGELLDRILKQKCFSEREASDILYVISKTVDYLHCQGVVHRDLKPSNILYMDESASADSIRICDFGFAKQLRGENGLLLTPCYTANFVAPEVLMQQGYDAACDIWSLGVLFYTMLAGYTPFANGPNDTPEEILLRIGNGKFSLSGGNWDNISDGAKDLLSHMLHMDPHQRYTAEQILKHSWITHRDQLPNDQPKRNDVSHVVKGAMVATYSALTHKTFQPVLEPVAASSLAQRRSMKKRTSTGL

[8] = biological target: Ribosomal protein S6 kinase alpha-6 (Homo sapiens) (UniProt Q9UK32); conditions: at 10 µM
[9] = biological target: T1, Serine/threonine-protein kinase Sgk2 (Homo sapiens) (UniProt Q9HBY8); conditions: at 10 µM
T1 sequence (whole entry): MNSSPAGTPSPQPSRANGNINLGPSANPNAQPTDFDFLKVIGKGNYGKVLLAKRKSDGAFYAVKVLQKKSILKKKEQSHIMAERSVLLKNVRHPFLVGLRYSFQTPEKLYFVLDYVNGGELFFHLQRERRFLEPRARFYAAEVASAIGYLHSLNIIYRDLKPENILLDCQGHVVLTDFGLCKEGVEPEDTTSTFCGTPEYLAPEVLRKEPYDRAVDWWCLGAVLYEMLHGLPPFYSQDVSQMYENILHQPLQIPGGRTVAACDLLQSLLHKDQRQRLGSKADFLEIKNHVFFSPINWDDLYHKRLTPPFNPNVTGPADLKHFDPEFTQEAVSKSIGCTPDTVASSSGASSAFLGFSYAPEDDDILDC

[10] = biological target: Serine/threonine-protein kinase SIK1 (Homo sapiens) (UniProt P57059); conditions: at 1 µM
Serine/threonine-protein kinase SIK1 (Homo sapiens), sequence (P57059 whole entry): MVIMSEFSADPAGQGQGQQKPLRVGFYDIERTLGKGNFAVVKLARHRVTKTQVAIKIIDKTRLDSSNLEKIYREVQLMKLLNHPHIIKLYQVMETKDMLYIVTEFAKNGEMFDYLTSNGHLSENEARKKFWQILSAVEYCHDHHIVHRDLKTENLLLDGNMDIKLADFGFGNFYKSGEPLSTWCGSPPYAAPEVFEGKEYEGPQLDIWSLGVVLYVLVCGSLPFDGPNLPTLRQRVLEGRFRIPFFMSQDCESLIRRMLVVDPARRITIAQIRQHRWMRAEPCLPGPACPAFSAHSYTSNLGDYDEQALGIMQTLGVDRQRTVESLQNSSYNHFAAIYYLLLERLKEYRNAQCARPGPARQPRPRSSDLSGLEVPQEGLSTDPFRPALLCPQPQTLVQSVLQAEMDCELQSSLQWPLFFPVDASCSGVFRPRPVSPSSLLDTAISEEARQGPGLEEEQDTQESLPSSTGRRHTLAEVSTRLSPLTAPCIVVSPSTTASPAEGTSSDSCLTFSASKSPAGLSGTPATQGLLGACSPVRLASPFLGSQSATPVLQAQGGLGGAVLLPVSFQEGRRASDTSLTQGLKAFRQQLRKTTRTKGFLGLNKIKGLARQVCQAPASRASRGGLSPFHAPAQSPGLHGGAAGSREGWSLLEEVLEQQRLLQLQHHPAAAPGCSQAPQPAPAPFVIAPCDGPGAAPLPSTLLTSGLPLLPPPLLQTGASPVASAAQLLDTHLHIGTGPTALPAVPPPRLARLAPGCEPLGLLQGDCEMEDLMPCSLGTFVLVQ

[11] = biological target: Mitogen-activated protein kinase 14 (Homo sapiens) (UniProt Q16539); conditions: at 1 µM
Mitogen-activated protein kinase 14 (Homo sapiens), sequence (Q16539 whole entry): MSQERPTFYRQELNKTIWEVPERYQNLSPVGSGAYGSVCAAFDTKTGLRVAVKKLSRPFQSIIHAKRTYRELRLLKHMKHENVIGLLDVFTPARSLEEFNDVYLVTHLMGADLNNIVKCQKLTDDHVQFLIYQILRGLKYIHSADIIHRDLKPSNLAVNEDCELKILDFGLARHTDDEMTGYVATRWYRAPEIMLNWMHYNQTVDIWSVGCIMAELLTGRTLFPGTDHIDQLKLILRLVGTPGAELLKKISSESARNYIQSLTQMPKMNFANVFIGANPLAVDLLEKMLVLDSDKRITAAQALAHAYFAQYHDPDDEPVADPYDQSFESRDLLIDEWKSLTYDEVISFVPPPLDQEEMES

[12] = biological target: Mitogen-activated protein kinase 14 (Homo sapiens) (UniProt Q16539); conditions: at 10 µM
[13] = biological target: Mitogen-activated protein kinase 11 (Homo sapiens) (UniProt Q15759); conditions: at 10 µM
Mitogen-activated protein kinase 11 (Homo sapiens), sequence (Q15759 whole entry): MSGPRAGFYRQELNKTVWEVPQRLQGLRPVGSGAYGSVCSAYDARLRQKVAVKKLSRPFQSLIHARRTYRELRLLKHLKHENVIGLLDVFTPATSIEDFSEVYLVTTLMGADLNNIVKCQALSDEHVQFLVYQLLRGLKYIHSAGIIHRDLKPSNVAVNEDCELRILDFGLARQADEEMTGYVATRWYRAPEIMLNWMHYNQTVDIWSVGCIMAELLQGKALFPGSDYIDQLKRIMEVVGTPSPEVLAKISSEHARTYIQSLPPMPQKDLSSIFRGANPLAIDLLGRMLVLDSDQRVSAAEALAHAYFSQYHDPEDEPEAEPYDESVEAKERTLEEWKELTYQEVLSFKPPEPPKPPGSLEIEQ

[14] = biological target: T2, Mitogen-activated protein kinase 13 (Homo sapiens) (UniProt O15264); conditions: at 1 µM
T2 sequence (whole entry): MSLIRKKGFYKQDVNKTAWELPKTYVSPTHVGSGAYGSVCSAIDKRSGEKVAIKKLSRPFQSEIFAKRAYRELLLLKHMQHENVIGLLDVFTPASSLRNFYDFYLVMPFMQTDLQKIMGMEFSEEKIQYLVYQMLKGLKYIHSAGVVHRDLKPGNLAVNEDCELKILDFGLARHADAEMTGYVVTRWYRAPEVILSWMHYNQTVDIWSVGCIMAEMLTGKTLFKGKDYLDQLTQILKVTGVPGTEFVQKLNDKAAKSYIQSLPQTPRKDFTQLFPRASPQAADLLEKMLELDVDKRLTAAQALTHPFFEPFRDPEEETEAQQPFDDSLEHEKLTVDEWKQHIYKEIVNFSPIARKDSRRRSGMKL

[15] = biological target: T2, Mitogen-activated protein kinase 13 (Homo sapiens); conditions: at 10 µM
[16] = biological target: T3, Serine/threonine-protein kinase Sgk1 (Homo sapiens) (UniProt O00141); conditions: at 1 µM
T3 sequence (whole entry): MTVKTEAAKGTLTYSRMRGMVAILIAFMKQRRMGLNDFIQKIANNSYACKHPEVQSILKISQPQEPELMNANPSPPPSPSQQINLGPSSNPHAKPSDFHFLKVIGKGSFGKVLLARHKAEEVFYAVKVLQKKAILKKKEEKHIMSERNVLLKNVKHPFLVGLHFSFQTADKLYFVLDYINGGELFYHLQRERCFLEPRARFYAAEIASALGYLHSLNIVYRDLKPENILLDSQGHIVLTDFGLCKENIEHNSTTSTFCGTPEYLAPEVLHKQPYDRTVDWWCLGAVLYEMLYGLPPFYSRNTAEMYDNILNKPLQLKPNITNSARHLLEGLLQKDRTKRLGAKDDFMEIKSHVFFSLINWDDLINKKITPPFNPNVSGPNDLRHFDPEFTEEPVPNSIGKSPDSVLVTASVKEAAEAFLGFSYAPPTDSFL

[17] = biological target: T3, Serine/threonine-protein kinase Sgk1 (Homo sapiens); conditions: at 10 µM
[18] = biological target: T4, Serine/threonine-protein kinase Sgk3 (Homo sapiens) (UniProt Q96BR1); conditions: at 10 µM
T4 sequence (whole entry): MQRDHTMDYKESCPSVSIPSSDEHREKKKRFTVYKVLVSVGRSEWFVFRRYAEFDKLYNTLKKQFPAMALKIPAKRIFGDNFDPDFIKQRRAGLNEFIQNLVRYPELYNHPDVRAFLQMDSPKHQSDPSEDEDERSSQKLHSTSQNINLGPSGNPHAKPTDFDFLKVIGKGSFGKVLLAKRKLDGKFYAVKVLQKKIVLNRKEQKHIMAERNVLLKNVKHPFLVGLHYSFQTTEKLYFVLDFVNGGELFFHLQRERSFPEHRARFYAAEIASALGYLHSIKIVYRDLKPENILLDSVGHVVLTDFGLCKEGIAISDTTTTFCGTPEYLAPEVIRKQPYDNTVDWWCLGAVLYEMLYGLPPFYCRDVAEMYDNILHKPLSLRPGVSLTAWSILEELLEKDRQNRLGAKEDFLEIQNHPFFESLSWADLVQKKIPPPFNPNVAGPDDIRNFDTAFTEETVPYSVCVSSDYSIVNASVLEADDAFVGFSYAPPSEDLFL

[19] = biological target: T1, Serine/threonine-protein kinase Sgk2 (Homo sapiens); conditions: at 1 µM
[20] = biological target: Mitogen-activated protein kinase 11 (Homo sapiens) (UniProt Q15759); conditions: at 1 µM

Ribosomal protein S6 kinase alpha-1 (Homo sapiens), sequence (Q15418 whole entry): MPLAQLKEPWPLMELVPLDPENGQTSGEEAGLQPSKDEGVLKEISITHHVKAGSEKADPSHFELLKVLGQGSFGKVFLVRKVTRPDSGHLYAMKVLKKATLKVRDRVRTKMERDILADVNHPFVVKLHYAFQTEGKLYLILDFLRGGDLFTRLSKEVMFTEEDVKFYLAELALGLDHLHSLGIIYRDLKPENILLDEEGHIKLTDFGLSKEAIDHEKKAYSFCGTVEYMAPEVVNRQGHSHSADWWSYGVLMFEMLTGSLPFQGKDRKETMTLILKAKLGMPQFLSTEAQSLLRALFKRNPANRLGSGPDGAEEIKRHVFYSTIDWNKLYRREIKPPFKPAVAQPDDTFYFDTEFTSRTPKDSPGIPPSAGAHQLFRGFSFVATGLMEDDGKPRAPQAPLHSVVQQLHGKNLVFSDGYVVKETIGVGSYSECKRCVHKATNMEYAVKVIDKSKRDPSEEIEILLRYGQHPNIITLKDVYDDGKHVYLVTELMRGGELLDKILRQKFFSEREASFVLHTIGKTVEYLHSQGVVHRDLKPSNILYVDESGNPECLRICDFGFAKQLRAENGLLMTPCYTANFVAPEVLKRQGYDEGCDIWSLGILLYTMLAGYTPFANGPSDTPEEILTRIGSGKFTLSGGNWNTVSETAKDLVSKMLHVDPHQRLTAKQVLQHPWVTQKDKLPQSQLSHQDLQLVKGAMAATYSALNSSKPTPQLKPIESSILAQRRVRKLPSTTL

Row | SMILES | residual activity [1] | residual activity [2] | residual activity [3] | residual activity [4] | residual activity [5] | residual activity [6] | residual activity [7] | residual activity [8] | residual activity [9] | residual activity [10] | residual activity [11] | residual activity [12] | residual activity [13] | residual activity [14] | residual activity [15] | residual activity [16] | residual activity [17] | residual activity [18] | residual activity [19] | residual activity [20]
1 | O=S(=O)(NCCNC/C=C/c1ccc(Br)cc1)c1cccc2cnccc12 | 53% | 24% | 26% | 6% | 70% | 13% | 18% | 9% | 30% | 137% |  |  |  |  |  |  |  |  |  | 
2 | O=C1C(Cl)=C(N2C(=O)CCC2=O)C(=O)c2ccccc21 | 120% | 131% | 73% | 75% |  |  | 92% | 99% | 97% | 122% | 86% | 92% | 92% | 95% | 92% | 90% | 100% | 82% |  | 
3 | O=C1NC(=O)C(c2c[nH]c3ccccc23)=C1c1c[nH]c2ccccc12 | 22% | 3% | 27% | 3% | 5% | 0% | 9% | 1% | 29% | 81% | 98% | 73% |  |  | 99% | 76% | 65% |  | 78% | 
4 | Nc1nc(Nc2ccc(S(N)(=O)=O)cc2)nn1C(=O)c1c(F)cccc1F | 28% | 8% | 32% | 8% | 19% | 4% | 27% | 2% | 49% | 50% |  |  | 77% |  | 31% | 124% | 75% | 79% |  | 102%
5 | NC(=O)Nc1sc(-c2ccc(F)cc2)cc1C(N)=O | 85% | 33% | 33% | 9% | 30% | 7% |  |  |  | 28% | 91% | 77% | 68% | 90% | 73% |  |  | 85% |  | 89%
6 | CSc1nc(-c2ccc(F)cc2)c(-c2ccnc(NC(C)c3ccccc3)c2)[nH]1 (stereo unspecified) | 82% | 74% | 81% | 50% | 40% | 42% | 86% | 69% | 91% | 144% | -1% | 0% | -2% |  |  |  |  |  |  | 10%
7 | Nc1ncnc2[nH]nc(Nc3ccc(F)cc3)c12 | 106% | 64% | 42% | 24% | 59% | 17% | 48% | 30% | 43% | 48% | 78% | 47% |  | 103% | 94% | 94% | 74% | 80% | 113% | 103%
8 | O=C1NC(=O)c2c1c1c3ccccc3[nH]c1n1cncc21 | 58% | 43% | 57% | 24% | 33% | 15% | 37% | 36% | 38% | 83% | 93% | 87% | 87% | 93% | 88% | 66% | 47% | 67% | 52% | 90%
9 | CCN(CC)CCNC(=O)c1c(C)[nH]c(/C=C2\C(=O)Nc3ccc(Cl)cc32)c1C | 11% | 2% | 11% | 1% | 9% | 1% | 14% | 9% | 32% | 31% | 82% | 52% |  |  |  | 59% | 23% | 73% | 60% | 
10 | O=C(CCCc1ccc(-c2ccccc2F)cc1)Nc1ccc(O)cc1 | 90% | 89% | 111% | 129% | 97% | 86% | 104% | 96% | 135% |  | 91% | 59% | 95% | 105% | 96% | 83% | 179% |  | 131% | 105%
11 | O=c1cc(N2CCNCC2)oc2c(-c3ccccc3)cccc12 | 124% | 96% | 51% | 36% |  | 104% |  | 89% | 79% | 82% | 101% | 98% | 105% |  | 83% | 80% | 98% | 90% |  | 95%
12 | CC(C)c1nn(-c2c(Cl)cccc2Cl)c2nc(Cc3ccc(OCCO)cc3)[nH]c(=O)c12 | 105% | 56% | 46% | 29% | 88% | 47% | 71% | 49% | 91% | 109% | 92% | 82% | 105% |  | 59% | 99% | 103% | 81% | 97% | 
13 | c1ccc(-c2cnc(Nc3ccc(OCCN4CCCC4)cc3)s2)cc1 | 121% | 66% | 56% | 36% |  |  | 72% | 58% |  | 53% |  |  |  | 103% | 103% |  |  |  |  | 
14 | COc1cc2nccc(Oc3ccc(NC(=O)Nc4cc(C)on4)c(Cl)c3)c2cc1OC | 105% | 77% | 60% | 35% |  |  | 99% |  | 79% |  |  |  |  |  | 97% |  |  |  | 103% | 19%
15 | O=C(c1cc2cc(O)ccc2[nH]1)c1cc2cc(O)ccc2[nH]1 | 40% | 9% | 30% | 4% | 13% | 2% | 26% | 10% | 18% | 39% | 75% | 73% |  |  |  | 68% | 28% | 52% | 62% | 
16 | Nc1n[nH]c2nc3ccccc3nc12 | 118% | 87% | 65% | 54% | 93% | 77% | 83% | 71% | 45% | 118% | 90% | 97% |  |  | 98% |  |  |  | 92% | 
